The structures appear in SMILES notation.

For test [1], the target named is CDK3/Cyclin E (Homo sapiens) (UniProt P24864+Q00526). The following applies: at 1 µM.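 Note: each figure is a mean percent inhibition of the CDK3/cyclin E complex.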
Test [2] has as its target Cyclin-dependent kinase 4 (Homo sapiens) (UniProt P11802). Conditions: at 0.1 µM.
The target is the same in test [3]. Conditions: at 1 µM.
For test [4], the target named is Cyclin-dependent kinase 5 (Homo sapiens) (UniProt Q00535). The following applies: at 0.1 µM.
Chain of Cyclin-dependent kinase 5 (Homo sapiens) (Q00535 whole entry, looked up): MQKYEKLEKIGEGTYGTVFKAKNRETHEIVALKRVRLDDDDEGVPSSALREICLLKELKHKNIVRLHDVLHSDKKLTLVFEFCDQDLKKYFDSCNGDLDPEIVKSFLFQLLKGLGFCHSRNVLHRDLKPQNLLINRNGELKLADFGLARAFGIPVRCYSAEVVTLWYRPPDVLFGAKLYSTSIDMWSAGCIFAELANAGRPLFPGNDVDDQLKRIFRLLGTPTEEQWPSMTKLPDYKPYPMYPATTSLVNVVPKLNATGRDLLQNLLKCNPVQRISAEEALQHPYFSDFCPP
Test [5] has the same target. The following applies: at 1 µM.
Test [6] addresses Cyclin-dependent kinase 6 (Homo sapiens) (UniProt Q00534). The following applies: at 0.1 µM.
The target is the same in test [7]. Conditions: at 1 µM.
In test [8] the target is Dual specificity protein kinase CLK2 (Homo sapiens) (UniProt P49760). Conditions: at 0.1 µM.
Chain of Dual specificity protein kinase CLK2 (Homo sapiens) (P49760 whole entry, looked up): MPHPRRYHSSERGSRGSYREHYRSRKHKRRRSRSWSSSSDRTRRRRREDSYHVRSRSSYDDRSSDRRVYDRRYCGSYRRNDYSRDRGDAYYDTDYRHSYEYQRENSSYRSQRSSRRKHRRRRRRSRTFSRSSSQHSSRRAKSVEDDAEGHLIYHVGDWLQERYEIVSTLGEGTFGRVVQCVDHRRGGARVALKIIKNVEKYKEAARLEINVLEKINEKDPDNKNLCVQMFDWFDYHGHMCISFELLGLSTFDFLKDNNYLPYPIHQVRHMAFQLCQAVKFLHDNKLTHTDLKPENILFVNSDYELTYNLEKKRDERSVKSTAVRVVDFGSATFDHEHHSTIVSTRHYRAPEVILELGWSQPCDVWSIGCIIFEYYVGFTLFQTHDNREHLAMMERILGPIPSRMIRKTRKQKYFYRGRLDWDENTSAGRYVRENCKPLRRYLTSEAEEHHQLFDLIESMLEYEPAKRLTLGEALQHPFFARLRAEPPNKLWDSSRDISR
Test [9] shares this target. Conditions: at 1 µM.
For test [10], the target named is Dual specificity protein kinase CLK3 (Homo sapiens) (UniProt P49761). The following applies: at 0.1 µM.
Chain of Dual specificity protein kinase CLK3 (Homo sapiens) (P49761 whole entry, looked up): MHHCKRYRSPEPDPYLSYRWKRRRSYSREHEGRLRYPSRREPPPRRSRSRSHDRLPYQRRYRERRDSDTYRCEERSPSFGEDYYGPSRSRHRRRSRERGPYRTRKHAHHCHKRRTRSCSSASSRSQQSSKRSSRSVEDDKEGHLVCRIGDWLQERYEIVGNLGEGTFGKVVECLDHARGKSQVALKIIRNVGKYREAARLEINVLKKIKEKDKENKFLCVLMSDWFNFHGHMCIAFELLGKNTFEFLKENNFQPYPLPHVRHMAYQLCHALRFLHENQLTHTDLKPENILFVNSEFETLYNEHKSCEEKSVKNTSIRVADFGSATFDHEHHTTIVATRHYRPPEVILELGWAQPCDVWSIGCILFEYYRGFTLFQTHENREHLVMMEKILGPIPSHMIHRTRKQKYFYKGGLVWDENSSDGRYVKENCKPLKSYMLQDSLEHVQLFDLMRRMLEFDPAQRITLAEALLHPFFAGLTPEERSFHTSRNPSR

Chain of Cyclin-dependent kinase 6 (Homo sapiens) (Q00534 whole entry): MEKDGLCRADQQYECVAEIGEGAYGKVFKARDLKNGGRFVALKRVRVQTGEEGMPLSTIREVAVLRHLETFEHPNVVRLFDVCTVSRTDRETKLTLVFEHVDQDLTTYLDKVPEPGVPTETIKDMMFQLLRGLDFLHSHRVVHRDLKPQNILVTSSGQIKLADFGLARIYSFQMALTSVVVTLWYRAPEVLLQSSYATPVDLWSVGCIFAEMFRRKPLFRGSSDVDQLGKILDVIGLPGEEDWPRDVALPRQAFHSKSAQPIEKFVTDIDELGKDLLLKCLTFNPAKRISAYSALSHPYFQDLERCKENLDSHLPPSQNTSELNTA
Chain of Cyclin-dependent kinase 4 (Homo sapiens) (P11802 whole entry): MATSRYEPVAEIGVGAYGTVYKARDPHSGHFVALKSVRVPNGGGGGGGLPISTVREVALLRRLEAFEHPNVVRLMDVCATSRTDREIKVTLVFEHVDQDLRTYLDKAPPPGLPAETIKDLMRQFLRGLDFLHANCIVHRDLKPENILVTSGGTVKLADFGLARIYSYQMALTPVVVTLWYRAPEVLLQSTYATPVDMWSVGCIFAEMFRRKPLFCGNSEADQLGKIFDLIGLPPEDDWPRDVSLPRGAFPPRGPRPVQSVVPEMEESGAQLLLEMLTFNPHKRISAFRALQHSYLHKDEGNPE
Chain of CDK3/Cyclin E (Homo sapiens) (P24864 whole entry, looked up): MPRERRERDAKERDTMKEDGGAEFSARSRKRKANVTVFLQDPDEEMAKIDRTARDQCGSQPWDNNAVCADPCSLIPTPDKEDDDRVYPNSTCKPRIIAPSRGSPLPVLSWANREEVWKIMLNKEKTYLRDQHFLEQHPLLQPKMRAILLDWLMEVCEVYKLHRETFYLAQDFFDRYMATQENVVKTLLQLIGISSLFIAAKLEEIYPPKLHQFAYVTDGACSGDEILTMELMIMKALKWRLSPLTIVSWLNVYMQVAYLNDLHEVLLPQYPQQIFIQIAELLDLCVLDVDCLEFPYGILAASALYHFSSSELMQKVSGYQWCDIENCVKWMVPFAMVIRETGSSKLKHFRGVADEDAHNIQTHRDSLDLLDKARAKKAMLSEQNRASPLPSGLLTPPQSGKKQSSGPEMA
Chain of CDK3/Cyclin E (Homo sapiens) (Q00526 whole entry, looked up): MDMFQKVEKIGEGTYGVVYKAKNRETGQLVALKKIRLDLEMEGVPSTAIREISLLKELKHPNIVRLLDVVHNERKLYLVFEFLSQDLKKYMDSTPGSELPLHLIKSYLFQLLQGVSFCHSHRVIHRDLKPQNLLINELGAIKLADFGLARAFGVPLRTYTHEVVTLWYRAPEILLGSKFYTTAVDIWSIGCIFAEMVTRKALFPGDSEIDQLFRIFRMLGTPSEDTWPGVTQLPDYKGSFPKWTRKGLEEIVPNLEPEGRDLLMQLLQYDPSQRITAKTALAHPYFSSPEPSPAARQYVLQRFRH

As to `COc1ccc(-c2nn3ncccc3c2-c2ccnc(Nc3cccc(C(F)(F)F)c3)n2)cc1`, the inhibition in test [1] was -2.93%; in test [2], 1.42%; in [3] it was 3.64%; in test [4], 0.07%; in test [5], 1.77%; in test [6], -1.93%. For the same molecule, the inhibition in [7] is -0.66%; in test [8] it was 0.06%; in test [9] it was -1.44%; in [10] it was -0.4%.

`CC(C)c1ccc2c(c1)NC(=O)/C2=N/Nc1ccc(S(N)(=O)=O)cc1`: the inhibition in test [1] was determined as 6.26%; in test [2], 0.37%; in [3], 7.65%; in test [4], 1.59%; in [5] it was 5.95%; in test [6] it was 3.38%. Further, the inhibition in test [7] was 28.6%; in [8], -0.26%; in [9], -1.61%; in test [10] it was -0.29%.

On to `NS(=O)(=O)c1ccc(Nc2cc(-c3cccc(O)c3)n[nH]2)cc1`, for which the inhibition in test [1] turned out to be 28.8%; in test [2], 3.25%; in test [3] it was 9.51%; in test [4], 5.69%; in [5] it was 31.5%; in [6], 2.31%. Moreover, the inhibition in test [7] amounted to 21.3%; in [8] it was 3.77%; in [9] it was 2.54%; in [10], 1.95%.

On to `COc1cccc(-n2ncc3c(N/N=C/c4ccc(S(C)(=O)=O)cc4)ncnc32)c1`, for which the inhibition in test [1] came to 20.8%; in test [2], 0.01%; in [3], 20.4%; in [4] it was 21%; in test [5], 59.2%; in test [6], 0.78%. For the same molecule, the inhibition in test [7] is 25.6%; in test [8], 8.7%; in test [9], 18.4%; in test [10], -0.53%.

In the case of `NC(=O)c1sc(-n2cnc3ccccc32)cc1OCc1ccccc1Br`, the inhibition in test [1] is 0.26%; in test [2], 6.61%; in test [3] it was 8.04%; in [4] it was 3.59%; in test [5] it was 8.58%; in test [6], -3.6%. In addition, the inhibition in [7] was -1.95%; in test [8], 1.89%; in test [9], 5.2%; in test [10], 0.83%.

Take `COC(=O)Nc1nc2cc(Oc3ccc(NC(=O)Nc4cccc(Br)c4)cc3)ccc2[nH]1`: the inhibition in [1] is -4.35%; in test [2] it was 2.4%; in [3] it was 2.61%; in [4] it was 0.44%; in [5], 1.22%; in test [6], -3.24%. The inhibition came to 0.22% in test [7], 0.85% in test [8], 1.48% in test [9] and 1.73% in test [10].

For `C[C@@H](Oc1cc(-n2cnc3ccc(OC[C@@H](O)CO)cc32)sc1C(N)=O)c1ccccc1Cl`, the inhibition in test [1] was 1.56%; in [2] it was -0.86%; in [3], 0.89%; in test [4], 0.29%; in test [5], 1.88%; in test [6], -1.79%. Further, the inhibition in [7] was -0.4%; in test [8], 1.72%; in test [9], 7.52%; in test [10], 0.13%.

On to `Nc1nccc(-c2c(-c3ccc(F)cc3)ncn2CCCN2CCOCC2)n1`, for which the inhibition was -2.47% in test [1]; 3.06% in test [2]; 2.9% in [3]; 0.16% in [4]; 0.47% in test [5]; -2.14% in test [6]. The inhibition was 0.98% in test [7], 0.47% in [8], 0.74% in test [9] and 1.31% in [10].

Turning to `COc1cccc(-n2ncc3c(N/N=C/c4ccc(C)cc4)ncnc32)c1`, the inhibition in [1] was -1.25%; in test [2], 3.51%; in [3], 7.43%; in test [4] it was 2.17%; in [5], 6.59%; in [6], -2.39%. For the same molecule, the inhibition in test [7] is -0.54%; in test [8], -0.41%; in test [9], 6.42%; in test [10], 1.22%.

Regarding `CN(C)c1cc2c(Nc3ccc4c(cnn4Cc4ccccc4)c3)ncnc2cn1`, the inhibition was -0.2% in test [1]; 2.4% in test [2]; 4.36% in test [3]; 0.57% in test [4]; 1.24% in [5]; -3.6% in [6]. Also, the inhibition in test [7] is -0.22%; in [8], 0.87%; in test [9], -0.06%; in test [10] it was 0.92%.

As for `COc1ccc2ncnc(Nc3ccc(OCc4ccccc4)cc3)c2c1`, the inhibition was -1.97% in [1]; 0.76% in test [2]; 0.15% in test [3]; 0.36% in test [4]; 0.72% in [5]; -0.31% in test [6]. The inhibition in [7] is 1.08%; in test [8] it was 1.07%; in test [9] it was 0.25%; in test [10] it was 0.35%.

For `CCS(=O)(=O)c1ccc(OC)c(Nc2nccc(N(C)c3ccc4c(C)n[nH]c4c3)n2)c1`, the inhibition in test [1] is -2.55%; in test [2] it was 3.02%; in [3] it was 4.42%; in test [4], 0.13%; in [5] it was 0.33%; in test [6] it was -0.16%. The inhibition in test [7] is -1.74%; in test [8] it was 0.8%; in test [9], 0.04%; in test [10], 1.1%.

`COc1cc2ncnc(Nc3ccc(C)c(O)c3)c2cc1OC`: the inhibition was -1.71% in test [1]; 4.46% in test [2]; 6.21% in test [3]; 0.92% in test [4]; 2.99% in test [5]; -0.81% in [6]. Further, the inhibition in test [7] came out at 4.49%; in test [8] it was 1.85%; in [9] it was 0.29%; in test [10], 1.39%.

Regarding `COc1cc2ncnc(Nc3ccc4c(cnn4Cc4ccccc4)c3)c2cc1OC`, the inhibition is -1.25% in test [1]; 1.5% in [2]; 5.06% in test [3]; 4.4% in [4]; 6.81% in test [5]; -3.86% in [6]. Also, the inhibition is -2.1% in test [7], -0.74% in [8], 0.84% in test [9] and 1.15% in test [10].

With `NS(=O)(=O)c1cccc(Nc2cc(-c3ccc(F)cc3)n[nH]2)c1`, the inhibition in test [1] was found to be 36.7%; in test [2] it was 1.88%; in [3], 10%; in [4] it was 5.52%; in test [5] it was 31.4%; in test [6] it was 10.5%. The inhibition in test [7] came to 52.5%; in [8] it was 1.65%; in test [9], 1%; in test [10], 1.43%.

In the case of `CN(C)C(=O)O[C@@H]1CN[C@@H](C#Cc2cc3ncnc(Nc4ccc(OCc5cccc(F)c5)c(Cl)c4)c3s2)C1`, the inhibition is -1.66% in test [1]; 2.09% in test [2]; 1.46% in [3]; 0.54% in test [4]; 1.24% in test [5]; -6.37% in test [6]. Also, the inhibition in [7] is 0.91%; in test [8], 0.95%; in test [9], -0.08%; in test [10], -0.16%.

As for `[O-][S+]1CCN(Cc2ccc(-c3ccc4ncnc(Nc5ccc(OCc6ccccc6)c(Cl)c5)c4c3)o2)CC1`, the inhibition in test [1] was -1.44%; in [2], 0.13%; in test [3], 3.22%; in [4], 0.19%; in test [5] it was 0.51%; in test [6] it was -0.89%. The inhibition in test [7] was 0.14%; in test [8], -0.72%; in test [9], 0.49%; in [10], 0.43%.

One may read the inhibition as the change of the read-out against control, counted positive when it falls.

These data come from ChEMBL document CHEMBL1961873, “Compounds: GSK PKIS; Assays: Nanosyn kinase panel” (2012).
